This is a sample that favours compounds with a hit; in the whole collection about 4.1% have one here.
DAX1 inh-1: DAX1 (NR0B1) inhibitors, primary screen, cell-based, HEK293, Gal4-DAX1, luciferase luminescence. HEK293 Gal4-DAX1 luciferase reporter. 0.99% of 340,000 active. Nuclear receptor subfamily 0 group B member 1 (Homo sapiens), P51843. inhibition, % at 6.75 µM;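 active = inhibition above the mean over all tested compounds plus 3 SD, cut at about 4.2% in these data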;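 also: 0% = DAX1-transfected cells with DMSO and 100% = empty-vector control cells with DMSO; inhibition shows as a rise in luminescence from relieved DAX1 repression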
Target sequence (P51843 207-470 limits assumed): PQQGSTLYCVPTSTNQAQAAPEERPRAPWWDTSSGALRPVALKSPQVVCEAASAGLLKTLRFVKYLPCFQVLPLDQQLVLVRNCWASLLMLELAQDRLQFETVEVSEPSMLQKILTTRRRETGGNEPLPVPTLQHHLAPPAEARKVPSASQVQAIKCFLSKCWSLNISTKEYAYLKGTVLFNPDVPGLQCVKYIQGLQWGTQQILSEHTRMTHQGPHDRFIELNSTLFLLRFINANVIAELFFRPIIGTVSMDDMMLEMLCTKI
ssDAF12 agonist: S. stercoralis DAF-12 nuclear receptor activators, primary screen, cell-based, luminescence, HEK293, GRIP1 co-expression, lit1-tk-luc; activation, % at 6.8 µM; AID 652126, 2013; 1% of 370,000 active; HEK293 ssDAF-12/GRIP1 lit1-tk-luc reporter; % of 3 µM dafachronic acid response;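 active = activation above the mean over all tested compounds plus 3 SD, cut at about 0.9% in these data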;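 also: 0% = DMSO-only wells and 100% = 3 µM delta7-dafachronic acid wells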
hcDAF12 agonist: H. contortus DAF-12 nuclear receptor activators, primary screen, cell-based, luminescence, HEK293, lit1-tk-luc reporter; AID 652067, 2013; HEK293 hcDAF-12 lit1-tk-luc reporter; 0% DMSO, 100% Δ7-dafachronic acid; 1.4% of 370,000 active; activation, % at 6.8 µM;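 active = activation above the mean of all tested compounds plus 3 SD, cut at about 5.5% in these data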;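 also: 100% = response to 3 µM Δ7-dafachronic acid high control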
hgDAF12 agonist: H. glycines DAF-12 receptor agonists, primary screen, cell-based, luminescence, HEK293, GAL4 fusion, UAS-luciferase. HEK293 GAL4-hgDAF12 UAS-luciferase reporter, agonist luminescence; normalized to butyrate control. activation, % at 6.8 µM. 1.8% of 370,000 active. AID 687014, 2013;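 active = activation above a cutoff set at the mean of all screened compounds plus 3 SD, cut at about 10% in these data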;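 also: 0% = DMSO wells and 100% = sodium butyrate wells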
DAX1 inh-2: DAX1 (NR0B1) inhibitors on StAR promoter, primary screen, cell-based, luminescence, SF-1 (NR5A1), full-length DAX-1. inhibition, % at 6.8 µM. AID 652010, 2013. HEK293T StAR-luciferase reporter, SF-1/DAX-1 repression relief. 1.1% of 370,000 active;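 active = inhibition above the mean over all tested compounds plus 3 SD, cut at about 3.6% in these data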;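 also: 0% = DAX-1 cells with DMSO and 100% = cells lacking DAX-1 with DMSO; higher inhibition means more luminescence from relief of DAX-1 repression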
An asterisk follows results filed as active; nt = no result given.

SMILES	DAX1 inh-1	ssDAF12 agonist	hcDAF12 agonist	hgDAF12 agonist	DAX1 inh-2
Cc1ccc(N2/C(=N/c3nc(C)cc(C)n3)NC(=O)CC2C(=O)O)cc1 (stereo unspecified)	-0.4	0.2	5.8*	2.8	0.3
Cc1ccc(NC(=O)OC2CC3CC2[C@H]2CCCCN2C3)cc1C (stereo partly specified)	nt	-1.1	0.2	7.5	0.4
CCOC(=O)c1c(NC(=O)CSc2nnc(C)c(=O)[nH]2)sc(C)c1-c1ccc(C)cc1	4.6*	-1.4	0.0	-0.5	-0.3
COc1ccc(C(O)c2ncc(-c3ccccc3F)[nH]2)cc1 (stereo unspecified)	nt	-0.5	0.2	5.9	0.0
COc1ccc(C)cc1N(C(=O)c1cccc(F)c1)c1nc2ccccc2s1	0.2	0.0	6.5*	1.4	0.2
CCOC(=O)c1c(C)[nH]c(C2=NNC(=Nc3ccccc3)SC2)c1C	0.9	-1.7	1.7	1.6	-0.5
Cc1ccc(C)c(N(CC(=O)Nc2ccc(-c3nc4ccc(C)cc4s3)cc2)S(C)(=O)=O)c1	-1.6	1.6*	-1.5	0.8	-0.3
NC(=O)c1cc2ccc(O)cc2oc1=Nc1ccccc1	-0.5	-0.1	3.9	11.9*	3.5
C(=N\Nc1nc(-c2ccccc2)cs1)/c1ccco1	0.9	0.3	3.5	12.9*	1.2
O=c1c2ccccc2nnn1COc1ccc(F)cc1Cl	0.3	-1.5	1.3	4.3	0.3
COc1ccc(S(=O)(=O)N(C)c2ccc(C(=O)Nc3cccnc3)cc2)cc1	0.6	-1.3	-2.9	0.8	1.1
O=C(CCN1C(=O)c2cccc([N+](=O)[O-])c2C1=O)Nc1nccs1	-0.2	-1.9	-1.6	-4.2	0.3
Cc1ccc(NC2SC(=O)N(CC(=O)O)C2=O)cc1 (stereo unspecified)	1.2	1.2*	4.9	2.5	-0.1
CCCOc1ccc(-c2nnc(-c3cccs3)o2)cc1	2.0	0.1	4.4	10.5*	2.1
Cc1cc(C)c(C)c(S(=O)(=O)NCC(=O)N2CCCC2)c1C	0.7	0.9*	-2.7	0.8	0.0
Nc1cc[n+](CC(=O)c2ccccc2)cc1	1.0	-1.1	-2.6	-2.5	-0.6
C/C(=N\O)C(C)(C)Nc1cccc(F)c1	5.2*	-0.7	-0.3	0.2	0.5
CN(C(=O)c1ccco1)c1nc(-c2ccccc2)cs1	2.9	0.5	5.9*	11.2*	3.7*
COc1cccc(N/C=C/C(=O)c2ccc(Br)cc2)c1	1.8	-0.3	4.3	11.4*	4.4*
O=C(O)Cc1sc(Nc2cccc3ccccc23)nc1-c1ccccc1	-0.1	-0.5	1.4	-1.6	4.3*
CCOc1c2ccc(C(=O)NCCc3ccc(C)cc3)cc2nn1CC	-0.5	-1.3	2.0	0.3	-0.3
O=C(CC1C=CCC1)OCCN1CCN(C2CN(Cc3cn(Cc4ccccc4Cl)nn3)S(=O)(=O)C2)CC1 (stereo unspecified)	nt	-1.6	-0.4	-4.5	0.3
O=C(OCC#CCSc1nnc(-c2cccc3ccccc23)o1)c1cccc(F)c1	nt	-1.5	-0.4	3.1	nt
CCCCCCCCCCCCCCC(O)C[N+](C)(CCO)CCO (stereo unspecified)	-0.7	-1.1	-0.7	-1.9	-1.1
O=C(Nc1nc2ccccc2s1)c1c(F)cccc1Cl	3.1	0.2	1.2	7.8	0.8
SMILES	DAX1 inh-1	ssDAF12 agonist	hcDAF12 agonist	hgDAF12 agonist	DAX1 inh-2
COc1ccc(CCNC(=O)CN(c2ccc(OC)cc2)S(C)(=O)=O)cc1	6.4*	-0.6	-0.3	-0.9	0.2
CCCCC[C@@H](C)N1C[C@@H](COCc2ccccc2)Oc2cc(N3CC[C@H](N(C)C)C3)ccc2S1(=O)=O	nt	-1.1	0.1	0.7	4.1*
C(#CC1=CCCCC1)CNCc1ccccc1	nt	-1.2	0.0	-0.6	-0.5
CC(C)c1ccc(/C=C(\NC(=O)c2ccccc2)C(=O)NCCCN2CCOCC2)cc1	0.3	-1.5	-0.9	-1.3	-0.1
Cc1cc(C)cc(NC(=S)Nc2cccc3ccccc23)c1	0.5	-0.7	3.0	2.0	0.1
COc1cc2c(cc1NC(=O)c1ccco1)CCCC2	1.8	-0.4	5.7*	6.5	1.0
O=C(NNC(=O)c1ccccc1Cl)c1ccc2c(c1)OCCO2	0.3	-0.4	0.3	8.3	2.0
CC(C1CC1)N(Cc1ccccc1)C(=O)NC(=O)c1ccc(F)cc1 (stereo unspecified)	1.1	-1.4	0.3	12.2*	2.6
C(=N\N=C\c1ccccc1)/c1ccccc1	5.0*	-0.4	-1.1	2.2	0.6
C(=N\Nc1nncc2ccccc12)/c1ccccn1	-2.0	-0.2	2.4	8.4	-0.7
COc1ccccc1Nc1cc2cc(Br)ccc2c(=O)[nH]1	1.0	-0.4	6.2*	2.5	0.3
COC(=O)c1sc2ncccc2c1OCc1cccc(Cl)c1	4.2*	-1.4	-2.1	3.4	-1.6
O=C1CN(c2ccccc2)C(=S)N1C(=O)c1ccccc1	5.8*	0.6	5.7*	11.4*	1.9
CSCCC(N=C(NS(=O)(=O)c1ccccc1)c1ccccc1)C(=O)O (stereo unspecified)	-0.3	2.4*	-1.8	-1.9	-0.9
Cc1cc2ccccc2n1CCNC(=O)c1ccccc1	-0.9	-0.3	4.1	1.1	1.2
CC(NCc1ccco1)C(=O)N1CCN(Cc2ccccc2F)CC1 (stereo unspecified)	nt	0.4	1.3	0.8	0.7
COc1ccc(NC2=C(NC(C)=O)C(=O)c3ccccc3C2=O)cc1	-0.6	-0.7	-0.8	-0.1	-0.9
O=C(NC1CCOc2ccccc21)c1ccccn1 (stereo unspecified)	-0.1	0.3	5.8*	1.6	0.0
COC(=O)[C@]12C[C@H](CC(=O)NCc3ccc(C)o3)C(=O)N(Cc3cccc4ccccc34)C1=C[C@H](C(C)(C)C)O[C@@H]2C	nt	-1.3	-3.0	-2.0	-2.0
CCN1CCN(c2cc3c(nn2)Oc2ccccc2N3C)CC1	0.3	-0.6	4.0	12.1*	2.9
Nc1nonc1-n1nnc(C(=O)N/N=C/c2cccc(F)c2)c1CN1CCCCCC1	4.7*	-1.6	-0.8	1.1	-0.1
COc1cccc(N2CCN(C(=O)c3ccc(CS(=O)c4ccccc4C)o3)CC2)c1 (stereo unspecified)	-2.5	-1.0	-3.4	-2.9	1.0
CCCOc1ccc(C(=O)CCNc2cccc(Cl)c2)cc1	0.8	1.4*	-1.1	4.7	0.3
COc1cc(C(=O)NNC(=O)c2ccccc2Br)ccc1OCC(=O)N1CCOCC1	-0.5	-1.1	-0.6	1.8	0.0
CCCC1CCC2(CC1)CCC2OC(=S)Nc1ccc(Br)cc1 (stereo unspecified)	nt	-1.4	-0.8	0.5	nt
Cc1ccccc1NC(=S)c1nc2ccccc2[nH]1	0.3	1.2*	5.8*	8.1	-0.2

Assay outcomes deposited in PubChem by The Scripps Research Institute Molecular Screening Center.
